Measurements from PubChem BioAssay (NCI).
Several values for one entry are separate records, joined by “and”; a condition that tells them apart may be missing. Equal entries are not always repeated. The panel holds about 83,000 compounds, 20% with a hit somewhere; the sample as a whole holds those more often.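 Single-concentration screen, 48 h exposure, 96-well plates. Endpoint: percent growth. Below 10 = active.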 Activity calls are given as the source filed them.

Assays:
Assay in all cases: NCI-60 one-dose screen, 48 h (100 = growth as untreated, 0 = no growth, -100 = all killed)
Settings in all cases: 10 µM unless noted
DU-145 prostate = tested on: DU-145 prostate
K-562 leukemia = tested on: K-562 leukemia
MALME-3M melanoma = tested on: MALME-3M melanoma
MDA-MB-231 breast = tested on: MDA-MB-231 breast
RXF 393 renal = tested on: RXF 393 renal
SF-268 CNS = tested on: SF-268 CNS
SF-295 CNS = tested on: SF-295 CNS
SF-539 CNS = tested on: SF-539 CNS
UACC-257 melanoma = tested on: UACC-257 melanoma
M14 melanoma = tested on: M14 melanoma

Measured: growth

CCCCOC1NC(=O)NC(=O)C1(F)C(=O)OCC (stereo not given)
11.3% (inactive) and 5.65% (active): SF-539 CNS
inactive: DU-145 prostate 73% and 51.5% | K-562 leukemia 88.1% and 57.4% | MALME-3M melanoma 65.7% and 65.1% | MDA-MB-231 breast 92.8% and 75% | RXF 393 renal 98.1% and 82.7% | SF-268 CNS 98.8% and 83.1% | SF-295 CNS 94.1% and 93.7% | UACC-257 melanoma 77.2% | M14 melanoma 71.4% and 71.3%

CCC/C(=N/NC(N)=O)c1ccco1
inactive: DU-145 prostate 109% | K-562 leukemia 104% | MALME-3M melanoma 83.8% | MDA-MB-231 breast 100% | RXF 393 renal 105% | SF-268 CNS 102% | SF-295 CNS 98.4% | SF-539 CNS 93% | UACC-257 melanoma 98.6% | M14 melanoma 97.6%

Cc1nc2c(=O)[nH]c(=S)[nH]c2[nH]c1=O
inactive: DU-145 prostate 112% and 119% | K-562 leukemia 102% | MALME-3M melanoma 108% | MDA-MB-231 breast 112% and 102% | RXF 393 renal 111% and 125% | SF-268 CNS 109% and 104% | SF-295 CNS 111% and 94.6% | SF-539 CNS 104% and 99.1% | UACC-257 melanoma 110% and 97.8% | M14 melanoma 113% and 110%

O=[N+]([O-])c1cccc(N=Cc2ccccc2)c1
inactive: DU-145 prostate 117% | K-562 leukemia 95.8% | MALME-3M melanoma 119% | MDA-MB-231 breast 106% | RXF 393 renal 105% | SF-268 CNS 105% | SF-295 CNS 96.5% | SF-539 CNS 99.5% | UACC-257 melanoma 102% | M14 melanoma 106%

C/C=C/C(=O)OCCCCCCCCCCCC
inactive: DU-145 prostate 118% | K-562 leukemia 93.3% | MALME-3M melanoma 111% | MDA-MB-231 breast 93.2% | RXF 393 renal 110% | SF-268 CNS 106% | SF-295 CNS 105% | SF-539 CNS 109% | UACC-257 melanoma 94.4% | M14 melanoma 98.7%

OCCSc1ccc(Cl)cc1
inactive: DU-145 prostate 125% and 107% | K-562 leukemia 112% and 136% | MALME-3M melanoma 117% and 83.8% | MDA-MB-231 breast 115% and 99.5% | RXF 393 renal 114% and 108% | SF-268 CNS 124% and 101% | SF-295 CNS 94.9% and 101% | SF-539 CNS 108% and 91.7% | UACC-257 melanoma 114% and 97.2% | M14 melanoma 107% and 94.2%

CC(=O)c1cccc(OC(=O)c2ccccc2)c1
inactive: DU-145 prostate 114% | K-562 leukemia 92% | MALME-3M melanoma 110% | MDA-MB-231 breast 102% | RXF 393 renal 117% | SF-268 CNS 106% | SF-295 CNS 124% | SF-539 CNS 109% | UACC-257 melanoma 101% | M14 melanoma 93.1%

O=[N+]([O-])c1cccc2ccc(N/N=C/c3ccccc3O)nc12
inactive: DU-145 prostate 88.7% and 107% | K-562 leukemia 19.9% and 49.1% | MALME-3M melanoma 96.2% and 100% | MDA-MB-231 breast 72.6% and 84.5% | RXF 393 renal 84.6% | SF-268 CNS 106% and 99.2% | SF-295 CNS 104% and 102% | SF-539 CNS 90.9% and 101% | UACC-257 melanoma 92.1% and 85.4% | M14 melanoma 88.9% and 107%

COC(=O)c1cc(C(=O)OC)cc([N+](=O)[O-])c1
inactive: DU-145 prostate 113% | K-562 leukemia 99.7% | MALME-3M melanoma 113% | MDA-MB-231 breast 112% | RXF 393 renal 118% | SF-268 CNS 108% | SF-295 CNS 111% | SF-539 CNS 97.4% | UACC-257 melanoma 82.7% | M14 melanoma 106%

O=S(=O)(O)c1ccc2cc(O)ccc2c1
inactive: DU-145 prostate 112% | K-562 leukemia 103% | MALME-3M melanoma 101% | MDA-MB-231 breast 108% | RXF 393 renal 109% | SF-268 CNS 106% | SF-295 CNS 110% | SF-539 CNS 102% | UACC-257 melanoma 105% | M14 melanoma 103%

NNC(=O)Nc1ccccc1
inactive: DU-145 prostate 106% | K-562 leukemia 102% | MALME-3M melanoma 99.6% | MDA-MB-231 breast 91.2% | RXF 393 renal 108% | SF-268 CNS 100% | SF-295 CNS 96.3% | SF-539 CNS 97% | UACC-257 melanoma 108% | M14 melanoma 107%

COC(=O)c1nc(N)nc(C(=O)OC)c1C(=O)c1ccc(F)cc1
inactive: DU-145 prostate 111% | K-562 leukemia 109% | MALME-3M melanoma 104% | MDA-MB-231 breast 103% | RXF 393 renal 104% | SF-268 CNS 103% | SF-295 CNS 101% | SF-539 CNS 103% | UACC-257 melanoma 110% | M14 melanoma 108%

O=C(O)COc1ccccc1F
inactive: DU-145 prostate 108% | K-562 leukemia 92.5% | MALME-3M melanoma 108% | MDA-MB-231 breast 115% | RXF 393 renal 92.3% | SF-268 CNS 107% | SF-295 CNS 106% | SF-539 CNS 97.4% | UACC-257 melanoma 115% | M14 melanoma 103%

CCOP(=O)(OCC)/C(C#N)=C/c1c(C)[nH]c2ccccc12
inactive: DU-145 prostate 107% | K-562 leukemia 94.6% | MALME-3M melanoma 105% | MDA-MB-231 breast 90.4% | RXF 393 renal 108% | SF-268 CNS 102% | SF-295 CNS 95.1% | SF-539 CNS 99% | UACC-257 melanoma 92.6% | M14 melanoma 92.4%

CC(=O)Nc1ccc2oc(=O)ccc2c1
inactive: DU-145 prostate 100% | K-562 leukemia 64.9% | MALME-3M melanoma 110% | MDA-MB-231 breast 94.6% | RXF 393 renal 103% | SF-268 CNS 114% | SF-295 CNS 108% | SF-539 CNS 99.1% | UACC-257 melanoma 104% | M14 melanoma 100%

CCN(C)c1ccccc1
inactive: DU-145 prostate 108% | K-562 leukemia 110% | MALME-3M melanoma 96% | MDA-MB-231 breast 98.8% | RXF 393 renal 106% | SF-268 CNS 99.1% | SF-295 CNS 91% | SF-539 CNS 97.7% | UACC-257 melanoma 103% | M14 melanoma 100%

CC(O)CCNC(c1ccccc1)C(O)c1ccccc1 (stereo not given)
inactive: DU-145 prostate 131% | K-562 leukemia 101% | MALME-3M melanoma 123% | MDA-MB-231 breast 104% | RXF 393 renal 115% | SF-268 CNS 111% | SF-295 CNS 102% | SF-539 CNS 115% | UACC-257 melanoma 108% | M14 melanoma 104%

CC(=O)Nc1cscc1NC(C)=O
inactive: DU-145 prostate 98.4% | K-562 leukemia 125% | MALME-3M melanoma 88.4% | MDA-MB-231 breast 101% | RXF 393 renal 107% | SF-268 CNS 96.2% | SF-295 CNS 87.3% | SF-539 CNS 90.7% | UACC-257 melanoma 104% | M14 melanoma 104%

C=CCN1C(=O)c2ccccc2C1=O
inactive: DU-145 prostate 107% | K-562 leukemia 106% | MALME-3M melanoma 120% | MDA-MB-231 breast 106% | RXF 393 renal 104% | SF-268 CNS 106% | SF-295 CNS 109% | SF-539 CNS 95.3% | UACC-257 melanoma 102% | M14 melanoma 99.9%

S=c1nn[nH]n1C1CCCCC1
inactive: DU-145 prostate 105% | K-562 leukemia 122% | MALME-3M melanoma 95.8% | MDA-MB-231 breast 116% | RXF 393 renal 148% | SF-268 CNS 105% | SF-295 CNS 97% | SF-539 CNS 106% | UACC-257 melanoma 97.8% | M14 melanoma 100%

COC1C(OC(N)=O)C(O)C(Oc2ccc3c(O)c(NC(=O)c4ccc(O)c(CC=C(C)C)c4)c(=O)oc3c2C)OC1(C)C (stereo not given)
inactive: DU-145 prostate 106% and 105% | K-562 leukemia 79.4% and 116% | MALME-3M melanoma 121% and 101% | MDA-MB-231 breast 108% and 88.2% | RXF 393 renal 104% and 98.2% | SF-268 CNS 104% and 97.1% | SF-295 CNS 92.7% and 94.9% | SF-539 CNS 98% and 97.1% | UACC-257 melanoma 104% and 101% | M14 melanoma 102% and 99.2%

O=C(O)C1CSCN1 (stereo not given)
inactive: DU-145 prostate 116% and 127% | K-562 leukemia 93.5% and 95.2% | MALME-3M melanoma 94.1% | MDA-MB-231 breast 107% and 112% | RXF 393 renal 123% | SF-268 CNS 117% and 104% | SF-295 CNS 104% and 108% | SF-539 CNS 121% and 93.4% | UACC-257 melanoma 106% and 91.6% | M14 melanoma 108% and 99.8%

Nc1c(S(=O)(=O)O)cc(Br)c2c1C(=O)c1ccccc1C2=O
inactive: DU-145 prostate 106% and 116% | K-562 leukemia 101% and 96.6% | MALME-3M melanoma 97.6% and 116% | MDA-MB-231 breast 115% and 107% | RXF 393 renal 111% and 98.7% | SF-268 CNS 102% and 106% | SF-295 CNS 104% and 100% | SF-539 CNS 104% and 101% | UACC-257 melanoma 83.3% | M14 melanoma 117% and 110%

Cc1nc(Nc2ccc(Cl)cc2)c2cnn(-c3ccccc3)c2n1
inactive: DU-145 prostate 107% | K-562 leukemia 113% | MALME-3M melanoma 90.3% | MDA-MB-231 breast 111% | RXF 393 renal 93.6% | SF-268 CNS 99.8% | SF-295 CNS 97.1% | SF-539 CNS 99.9% | UACC-257 melanoma 101% | M14 melanoma 100%
